{"source": "PubChem BioAssay", "key": {"[1]": {"test": "viability loss in pontine glioma line – cell-based, SU-DIPG-XVII, MIPE5.0, CellTiter-Glo, qHTS, dose response (AID 1347060; cut-off not given, nearly all actives have AC50 up to about 26 µM)", "details": "CellTiter-Glo ATP luminescence"}, "[2]": {"test": "viability loss in pontine glioma line – cell-based, SU-DIPG-XIII, MIPE5.0, CellTiter-Glo, qHTS, dose response (AID 1347064; cut-off not given, nearly all actives have AC50 up to about 23 µM)", "details": "CellTiter-Glo ATP luminescence"}, "[3]": {"test": "viability loss in pontine glioma line – cell-based, SU-DIPG-XXV, MIPE5.0, CellTiter-Glo, qHTS, dose response (AID 1347065; cut-off not given, nearly all actives have AC50 up to about 26 µM;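 further: cells exposed to compound for 48 hours before ATP readout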)", "details": "CellTiter-Glo ATP luminescence"}, "[4]": {"test": "growth inhibition of DIPG cells – cell-based, MIPE4.0 library, CellTiter-Glo luminescence, qHTS (AID 1347066; cut-off not given, nearly all actives have AC50 up to about 30 µM;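 further: cells exposed to compound for 48 hours before readout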)", "details": "SU-DIPG-VI viability, CellTiter-Glo ATP luminescence"}, "[5]": {"test": "JHH-DIPG-1 glioma cell viability, MIPE5.0 library, CellTiter-Glo luminescence, qHTS (AID 1347067; cut-off not given, nearly all actives have AC50 up to about 26 µM;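 further: cells exposed to compound for 48 hours before readout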)", "details": "JHH-DIPG-1 glioma viability, CellTiter-Glo ATP luminescence"}, "[6]": {"test": "growth inhibition of DIPG cells – cell-based, MIPE5.0 library, qHTS (AID 1347068; cut-off not given, nearly all actives have IC50 up to about 30 µM)", "details": "SU-DIPG-XXV viability"}, "[7]": {"test": "viability loss with induced miR-34 in A549 – imaging, A549 dox-inducible miR-34, nuclei and caspase counts, primary screen (AID 1347080;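 active means compounds whose cell count with miR-34 switched on is under 0.7 times the count with it off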)", "details": "A549 miR-34 inducible, Hoechst nuclei count, 48 h"}, "[8]": {"test": "compounds altering HSF1 focus formation in cells – imaging, Selleck Cancer Library (AID 1347162; in the data active means plate-normalised HSF1 focus index below about 0.46)", "details": "human cells, HSF1 nuclear foci imaging, at 10 µM; SSMD: measured here: HSF1 foci SSMD mean; cell count: measured here: cell number; plate-normalised HSF1 focus index: stronger effect = lower value"}, "[9]": {"test": "MELAS cybrid and Rieske KO viability enhancers – cell-based, MELAS cybrids, Rieske KO mouse fibroblasts, CellTiter-Glo, primary screen (AID 1508586;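 active means mean z-score across replicates of 1.96 or higher in either the MELAS or the Rieske mutant cell line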;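 further: z relative to plate mean and SD of compound and empty wells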)", "details": "low glucose"}, "[10]": {"test": "drug combination growth inhibition, ovarian cancer – cell-based, oncology-focused library, rucaparib conditional, profiling panel (AID 1508598)", "details": "patient-derived ovarian cancer cells, CellTiter-Glo viability, 144 h, stronger effect = lower value"}, "[11]": {"test": "growth inhibition, single agent or in combination, cell-based, chromothripsis tumors, cisplatin or BGB combos (AID 1671449; in the data active means inhibition above about 80%;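 further: cells exposed for 96 hours; 0% = vehicle DMSO and 100% = killing by high DMSO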)", "details": "LFS_MB_P medulloblastoma cells"}, "[12]": {"test": "growth inhibition, single agent and combos, cell-based, chromothripsis tumors, cisplatin or BGB combos (AID 1671450; in the data active means inhibition above about 80%;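 further: cells exposed to compound for four days; 0% = vehicle DMSO and 100% = cell killing by high DMSO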)", "details": "HDN33 neuroblastoma cells, stronger effect = higher value"}}, "note": "Several values for one entry are separate records, joined by “and”; a condition that tells them apart may be missing. Identical values can stand only once. Records with an inconclusive call do not appear. Activity calls are given as the source filed them.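 How the source made its calls, unless noted: active means normalized viability below 100% at a tested concentration; inactive means the rest.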", "data": [{"smiles": "NC(=O)c1ccc(I)c([N+](=O)[O-])c1", "values": [{"measurement": "outcome", "setting": "[1]", "result": "inactive"}, {"measurement": "outcome", "setting": "[2]", "result": "inactive"}, {"measurement": "outcome", "setting": "[3]", "result": "inactive"}, {"measurement": "outcome", "setting": "[4]", "result": "inactive"}, {"measurement": "outcome", "setting": "[5]", "result": "inactive"}, {"measurement": "outcome", "setting": "[6]", "result": "inactive"}, {"measurement": "fold change", "setting": "[7]; stronger effect = lower value, cell number ratio, induced over uninduced", "result": "0.861 (inactive)"}, {"measurement": "fold change", "setting": "[7]; measured here: relative caspase fold change +Dox/-Dox", "result": 0.928}, {"measurement": "cell count", "setting": "[7]; measured here: total cells with miR-34 induction, stronger effect = lower value", "result": 7270}, {"measurement": "cell count", "setting": "[7]; measured here: total cells without miR-34 induction", "result": 8450}, {"measurement": "SSMD", "setting": "[8]", "result": 1.45}, {"measurement": "cell count", "setting": "[8]", "result": 6730}, {"measurement": "plate-normalised HSF1 focus index", "setting": "[8]", "result": "1.07 (inactive)"}, {"measurement": "z-score", "setting": "[9]; MELAS cybrid survival, CellTiter-Glo 48 h, stronger effect = higher value", "result": "-0.444 (inactive)"}, {"measurement": "z-score", "setting": "[9]; Rieske KO mouse fibroblast survival, CellTiter-Glo 72 h", "result": 0.628}, {"measurement": "viability", "setting": "[10]; at 0.000305 µM, OCI-C5x cells, with rucaparib 10 µM, 100% = cells with rucaparib alone", "result": "109% (inactive)"}, {"measurement": "viability", "setting": "[10]; at 0.000305 µM, OCI-C5x cells, without rucaparib", "result": "119% (inactive)"}, {"measurement": "viability", "setting": "[10]; at 0.000305 µM, OCI-P5x cells, with rucaparib 20 µM, 100% = cells with rucaparib alone", "result": "98.3% (active)"}, {"measurement": "viability", "setting": "[10]; at 0.000305 µM, OCI-P5x cells, without rucaparib", "result": "94.7% (active)"}, {"measurement": "viability", "setting": "[10]; at 0.00122 µM, OCI-C5x cells, with rucaparib 10 µM, 100% = cells with rucaparib alone", "result": "110% (inactive)"}, {"measurement": "viability", "setting": "[10]; at 0.00122 µM, OCI-C5x cells, without rucaparib", "result": "116% (inactive)"}, {"measurement": "viability", "setting": "[10]; at 0.00122 µM, OCI-P5x cells, with rucaparib 20 µM, 100% = cells with rucaparib alone", "result": "102% (inactive)"}, {"measurement": "viability", "setting": "[10]; at 0.00122 µM, OCI-P5x cells, without rucaparib", "result": "97.6% (active)"}, {"measurement": "viability", "setting": "[10]; at 0.00488 µM, OCI-C5x cells, with rucaparib 10 µM, 100% = cells with rucaparib alone", "result": "113% (inactive)"}, {"measurement": "viability", "setting": "[10]; at 0.00488 µM, OCI-C5x cells, without rucaparib", "result": "127% (inactive)"}, {"measurement": "viability", "setting": "[10]; at 0.00488 µM, OCI-P5x cells, with rucaparib 20 µM, 100% = cells with rucaparib alone", "result": "101% (inactive)"}, {"measurement": "viability", "setting": "[10]; at 0.00488 µM, OCI-P5x cells, without rucaparib", "result": "102% (inactive)"}, {"measurement": "viability", "setting": "[10]; at 0.0195 µM, OCI-C5x cells, with rucaparib 10 µM, 100% = cells with rucaparib alone", "result": "127% (inactive)"}, {"measurement": "viability", "setting": "[10]; at 0.0195 µM, OCI-C5x cells, without rucaparib", "result": "126% (inactive)"}, {"measurement": "viability", "setting": "[10]; at 0.0195 µM, OCI-P5x cells, with rucaparib 20 µM, 100% = cells with rucaparib alone", "result": "103% (inactive)"}, {"measurement": "viability", "setting": "[10]; at 0.0195 µM, OCI-P5x cells, without rucaparib", "result": "95.1% (active)"}, {"measurement": "viability", "setting": "[10]; at 0.0781 µM, OCI-C5x cells, with rucaparib 10 µM, 100% = cells with rucaparib alone", "result": "119% (inactive)"}, {"measurement": "viability", "setting": "[10]; at 0.0781 µM, OCI-C5x cells, without rucaparib", "result": "117% (inactive)"}, {"measurement": "viability", "setting": "[10]; at 0.0781 µM, OCI-P5x cells, with rucaparib 20 µM, 100% = cells with rucaparib alone", "result": "97.2% (active)"}, {"measurement": "viability", "setting": "[10]; at 0.0781 µM, OCI-P5x cells, without rucaparib", "result": "102% (inactive)"}, {"measurement": "viability", "setting": "[10]; at 0.313 µM, OCI-C5x cells, with rucaparib 10 µM, 100% = cells with rucaparib alone", "result": "115% (inactive)"}, {"measurement": "viability", "setting": "[10]; at 0.313 µM, OCI-C5x cells, without rucaparib", "result": "117% (inactive)"}, {"measurement": "viability", "setting": "[10]; at 0.313 µM, OCI-P5x cells, with rucaparib 20 µM, 100% = cells with rucaparib alone", "result": "101% (inactive)"}, {"measurement": "viability", "setting": "[10]; at 0.313 µM, OCI-P5x cells, without rucaparib", "result": "88.7% (active)"}, {"measurement": "viability", "setting": "[10]; at 1.25 µM, OCI-C5x cells, with rucaparib 10 µM, 100% = cells with rucaparib alone", "result": "114% (inactive)"}, {"measurement": "viability", "setting": "[10]; at 1.25 µM, OCI-C5x cells, without rucaparib", "result": "122% (inactive)"}, {"measurement": "viability", "setting": "[10]; at 1.25 µM, OCI-P5x cells, with rucaparib 20 µM, 100% = cells with rucaparib alone", "result": "94.9% (active)"}, {"measurement": "viability", "setting": "[10]; at 1.25 µM, OCI-P5x cells, without rucaparib", "result": "94.9% (active)"}, {"measurement": "viability", "setting": "[10]; at 5 µM, OCI-C5x cells, with rucaparib 10 µM, 100% = cells with rucaparib alone", "result": "102% (inactive)"}, {"measurement": "viability", "setting": "[10]; at 5 µM, OCI-C5x cells, without rucaparib", "result": "122% (inactive)"}, {"measurement": "viability", "setting": "[10]; at 5 µM, OCI-P5x cells, with rucaparib 20 µM, 100% = cells with rucaparib alone", "result": "110% (inactive)"}, {"measurement": "viability", "setting": "[10]; at 5 µM, OCI-P5x cells, without rucaparib", "result": "91.7% (active)"}, {"measurement": "inhibition", "setting": "[11]; at 0.5 µM, stronger effect = higher value", "result": "-30.4% (inactive) and -3.77% (inactive)"}, {"measurement": "inhibition", "setting": "[11]; measured here: combination with BGB IC20, at 0.005 µM", "result": "11.8% and -4.71%"}, {"measurement": "inhibition", "setting": "[11]; measured here: combination with BGB IC40, at 0.005 µM", "result": "-7.86% and -37.5%"}, {"measurement": "inhibition", "setting": "[11]; measured here: combination with BGB IC40, at 0.05 µM", "result": "5% and -21.1%"}, {"measurement": "inhibition", "setting": "[11]; measured here: combination with cisplatin, at 0.5 µM, stronger effect = higher value", "result": "-54.2% and -27.9%"}, {"measurement": "inhibition", "setting": "[11]; measured here: combination with cisplatin, at 5 µM, stronger effect = higher value", "result": "-10.7% and -15.7%"}, {"measurement": "inhibition", "setting": "[12]; BGB combo, at 5 µM", "result": "13.3% and -25.3%"}, {"measurement": "inhibition", "setting": "[12]; at 0.5 µM", "result": "0.82% (inactive) and -18.3% (inactive)"}, {"measurement": "inhibition", "setting": "[12]; cisplatin combo, at 5 µM", "result": "6.61% and -13.4%"}, {"measurement": "inhibition", "setting": "[12]; measured here: with BGB IC20 combination, at 0.5 µM", "result": "-4.77% and -10.4%"}]}]}
